HSF-1 act = HSF-1 activators, primary screen, NIH3T3-HGL cells, MG132 stress, luminescence, single point. NIH3T3-HGL HSF-1 luciferase reporter, 8 h; 100% = twice DMSO control signal. activation, % at 9 µM. 300,000 compounds, 1.7% hits;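 active = mean replicate activation of at least 50% with a set share of replicates each reaching 50%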;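 also: 0% = median of the neutral control wells and 100% = twice that signal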
TWEAK-Fn14 inh = inhibitors of TWEAK-Fn14 signaling, primary screen, luciferase reporter cells, uHTS | TWEAK-stimulated Fn14 reporter cells, luciferase luminescence, 8 h | inhibition, % at 10 µM | 360,000 compounds, 2% hits; in the data active = inhibition above about 50%
HSF1 inhib = HSF1 inhibitors in luciferase reporter cells, primary screen, cell-based, NIH3T3, luminescence | NIH3T3-HGL HSE-luciferase, MG132-induced, luminescence 8 h; active compounds read low | 300,000 compounds, 0.77% hits | activity change, negative = inhibition, % at 7.5 µM (by protocol);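 active = more than half of replicate wells show activity change below -50%, luminescence cut by over half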;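 also: luciferase reports HSF-1 transcriptional activity via heat shock element; 0% = median of DMSO wells and -100% = zero luminescence signal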
HSP90 refold inh = HSP90 inhibitors, primary screen, cell lysate, luminescence. 290,000 compounds, 0.91% hits. Rabbit reticulocyte lysate, luciferase refolding luminescence, 3 h. Heat shock protein HSP 90 (rabbit reticulocyte lysate; luciferase refolding). AID 1789, 2009. inhibition, % at 5.6 µM;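 active = inhibition above the screen-wide mean plus 3 SD, computed separately per campaign, cut at about 16% in these data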;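 also: 0% = DMSO wells and 100% = 60 µM geldanamycin wells; inhibitors lower the luminescence because luciferase stays unfolded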
TROY signal inh = inhibitors of TROY-driven NF-kB signaling, primary screen, Q293 LMP1-TROYcd cells, NF-kB luciferase, uHTS. Q293 LMP1-TROYcd NF-kB luciferase reporter, 4 h. inhibition, % at 10 µM. 360,000 compounds, 0.98% hits. AID 1347056, 2019;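 active = compounds whose plate-normalised and pattern-corrected inhibition of the luciferase reporter signal at the single screening dose is 50% or more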
EBV LMP1 NFkB = EBV LMP1-driven NF-kappaB luciferase reporter inhibitors, primary screen, cell-based, luminescence, single point | AID 504558, 2011 | LMP1-induced NF-kappaB luciferase reporter cells | 350,000 compounds, 0.69% hits | inhibition, % at 12.5 µM; in the data active = inhibition above about 41%;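 also: 0% = neutral control wells and 100% = reference inhibitor control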
The depositor's hits bear a star; · = no result given. In the library only some 4.7% were active in any assay of this set; here they are far more common.

SMILES | HSF-1 act | TWEAK-Fn14 inh | HSF1 inhib | HSP90 refold inh | TROY signal inh | EBV LMP1 NFkB
COc1ccc(C/C(C)=N/NC(=S)Nc2ccc(C(C)C)cc2)cc1 | -3 | -30 | 1 | -1 | -16 | 4
O=C(N/N=C/c1cccs1)C(=O)Nc1cccc(Cl)c1 | -6 | -2 | 12 | 0 | -51 | -6
CC1(C(=O)Nc2cnc3ccccc3c2)CCN1Cc1ccc(-c2ccccc2)o1 (stereo not given) | · | 12 | · | · | -40 | ·
COc1cc(/C=C/c2ccc3cccc(O)c3n2)cc(Cl)c1OC | 72* | -22 | 68 | -3 | -11 | 1
Cc1ccc(F)cc1C(=O)N1CCCC(C)(C(=O)NS(=O)(=O)C2CC2)C1 (stereo not given) | · | 1 | · | · | 6 | ·
CCNC(=O)C1(C)CCN(C(=O)CCc2ccccc2)C1 (stereo not given) | · | 10 | · | · | 3 | ·
O=C(Cn1nc(-c2ccccc2Cl)ccc1=O)Nc1ccccc1-c1ccccc1 | 53* | -4 | 14 | 2 | 9 | -3
Cc1ccc(NS(=O)(=O)c2cccc(C(=O)N/N=C/c3c(C)nn(-c4ccccc4)c3N3CCCC3)c2)c(C)c1 | -4 | 57* | -4 | 5 | 14 | 2
CCNC(=O)C1(C)CCN(C(=O)c2ccc(OC(F)F)cc2)C1 (stereo not given) | · | -7 | · | · | 5 | ·
CCCNC(=O)C1(C)CCN(C(=O)c2ccc(C)c(F)c2)C1 (stereo not given) | · | -2 | · | · | 3 | ·
Cc1ccc2nccc(C(=O)N3CCCC(N4CCN(c5ccc(F)cc5)CC4)C3)c2c1 (stereo not given) | 0 | 7 | -4 | -4 | 76* | 4
Cc1ccc(-n2ncc3c(=O)n(-c4cccc(C)c4)c(=O)[nH]c32)cc1 | · | -2 | · | · | -50 | -4
COc1ccc(/C=N/n2c(-c3cc(C)[nH]n3)n[nH]c2=S)cc1 | -2 | 5 | 6 | 3 | 25 | 2
O=C(CCCNC(=O)c1ccc(Cl)cc1)Nc1ncccc1O | -10 | -6 | -6 | -4 | 9 | 8
C=CCC1(C(=O)NCCO)CCN(C(=O)OC(C)(C)C)CC1 | -87 | 6 | -84* | 2 | -6 | -2
Fc1cccc(Nc2ncnc3c2cnn3-c2ccccc2)c1 | 53* | 18 | 27 | · | -1 | -56
CC(=O)N/C(=C/c1ccc2c(c1)OCO2)C(=O)O | 6 | -5 | -8 | 3 | -1 | -12
Fc1ccc(CN2CCN(c3ncnc4scc(-c5ccccc5)c34)CC2)cc1 | 84* | -8 | 34 | 0 | 23 | 10
CC(C)C[C@H]1CN(CCCC[C@@H]2CNC(=O)C(=O)N2CC2CCCCC2)C(=O)C(=O)N1CCc1ccccc1 | · | 27 | · | · | 1 | ·
COc1ccc(-c2coc3c(C(=O)NCc4ccc(F)c(F)c4)cccc23)c(C)c1 | · | 26 | · | · | 19 | ·
CCN(CC)C(=O)C1=C(C)N(CCCN2CCCC2=O)C(=O)C(CC(=O)NC2CCCC2)C1 (stereo not given) | · | 17 | · | · | 5 | -4
Cc1ccccc1NS(=O)(=O)c1cccc(C(=O)Nc2cccc(C(=O)O)c2)c1 | -18 | 2 | -3 | 1 | 3 | 5
O=C(Nc1ccc(OCC(F)(F)C(F)F)c(C(F)(F)F)c1)c1ccc(Cl)cc1 | -34 | 77* | -25 | 1 | 52* | 38
CCc1nc2sc3ccccc3c(=O)c2c(=O)n1Cc1ccc(OC)cc1 | -64 | -30 | -65* | 3 | -23 | 0
O=C(Nc1ccc(Cl)cc1)c1ccco1 | 11 | -5 | 7 | 0 | -32 | 57*
COc1ccc(-c2nc3n(n2)C(c2ccccc2)C2=C(CCCC2=O)N3)cc1OC (stereo not given) | -68 | -23 | -57* | 7 | -4 | 6
C[C@@H](CO)NC(=O)c1[nH]cnc1C(=O)Nc1ccc(CNC(=O)OC(C)(C)C)cc1 | · | -20 | · | · | 7 | -1
Cc1c(O)ccc2c(CC(=O)N[C@@H](Cc3ccc(O)cc3)C(=O)O)cc(=O)oc12 | -77 | 5 | -70* | 3 | 7 | -20
O=C1/C(=C/c2cccc(Br)c2)SC(=S)N1CCC(=O)N(CCO)c1ccccc1 | -13 | 86* | -3 | 13 | 35 | -2
Cc1ccc(N(Cc2cc3ccc(C)cc3[nH]c2=O)C(=O)c2cccs2)cc1 | -88 | · | -85* | 4 | · | ·

Compound activity deposited in PubChem by several laboratories.
